# Pf growth 48h: P. falciparum growth inhibition at 48 hours (one generation); P. falciparum luciferase growth in erythrocytes, 48 h; Potency, µM (highest dose often 28.7 µM), without a hit: at the top dose activity change, negative = inhibition, hits mostly inhibitors; 5.9% of 310,000 active; AID 504832; note: % is set by controls: 0 for no effect and ±100 for the full control effect
#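 In quantitative HTS format, infected erythrocytes bearing luciferase-reporter parasites were treated for a single generation at 37 C. Luminescence after adding detection reagent served as the growth measure.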
# Pf growth 96h: P. falciparum growth inhibition at 96 hour, primary screen for plastid delayed-death inhibitors. P. falciparum luciferase reporter growth, 96 h. Potency, µM (doses to about 28.7 µM), inactives show top-dose activity change, negative = inhibition, hits mostly inhibitors. 6.9% of 320,000 active; note: % is set by controls: 0 for no effect and ±100 for the full control effect
#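 96 h incubation, 37 C, 5% CO2, of luciferase-reporter P. falciparum-infected RBCs (2% hematocrit, 0.05% parasitemia final) with test compounds; endpoint luminescence.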
# AMA1-RON2 inh: inhibitors of Plasmodium falciparum AMA1-RON2 interaction. AlphaScreen AMA1-biotinylated RON2 peptide binding. Potency, µM (titrated, usually from 58.2 µM), without a hit: at the top dose activity change, negative = inhibition, hits mostly inhibitors. 0.2% of 360,000 active. AID 720542;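 note: 0% = vehicle wells and -100% = peptide control; nearly all actives have a fitted effect of over 45% in size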
#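 AMA1 (3D7) with his tag at 25 nM final met compounds first, then biotinylated RON2 peptide at 25 nM; detection used donor plus acceptor beads, 10 µg/mL apiece, read by AlphaScreen after 30 min at room temperature.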
# NS1 function inh: influenza NS1 inhibition; Potency, µM (titrated, usually from 46.1 µM), inactives show top-dose activity, positive = more growth; 0.4% of 270,000 active; calls by dose curve; note: actives are rising curves; nearly all actives have a fitted effect of over 50% in size
#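 Read-out: OD600 growth recovery of NS1-expressing budding yeast. Cells grown overnight at 30C in -URA glucose medium, washed, resuspended and diluted 1:100 in 2% galactose assay medium, pH 6.0. Same strain lacking NS1 served as positive control.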
# Sm TGR inh: blocks Schistosoma mansoni thioredoxin glutathione reductase. Q962Y6. purified TGR, DTNB reduction, TNB absorbance 405 nm. Potency, µM (highest dose often 114 µM), for inactives: at the highest dose activity change, negative = inhibition, hits mostly inhibitors. 3% of 360,000 active; note: % is set by controls: 0 for no effect and ±100 for the full control effect; nearly all actives have a fitted effect of over 60% in size
#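 Kinetic colorimetric format: TGR-catalysed, NADPH-driven DTNB reduction monitored via TNB absorbance. Enzyme dispensed at 20 nM; compound exposure 15 min at room temperature before reaction start.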
# * hit, by the source's call; ? = inconclusive; . = no result given; [ ] = remark or other dose. A selection: hits, their analogues and other compounds. The true share with any hit is near 11%. Unless noted, calls come from the whole dose curve; as a rule, active = well fitted curve in the direction sought with a large enough effect; inconclusive = small, poorly fitted or top-dose-only effect, or another doubt; inactive = no such curve, though single readings can be large; an effect the other way counts as inactive or inconclusive. Potency is the fitted concentration of half-maximal effect.
SMILES,Pf growth 48h,Pf growth 96h,AMA1-RON2 inh,NS1 function inh,Sm TGR inh
Cc1ccc(S(=O)(=O)Cn2nnnc2C(c2ccc(F)cc2)N2CCCCC2)cc1 (stereo unspecified),?,-11%,25%,-36%,14%
COc1ccc(C(=O)Nc2ccc(-c3ccc(C)o3)cc2)cc1S(=O)(=O)N1CCOCC1,?,.,-23%,2%,50µM*
CN1CCc2c(sc3nc(NCCO)n(-c4cccc(Cl)c4)c(=O)c23)C1,.,4.7µM*,-7%,4%,5%
C[C@@H]1CN([C@@H](C)CO)C(=O)CCCn2nncc2CO[C@@H]1CN(C)C(=O)c1cc(-c2ccccc2)on1,.,.,-1%,.,.
CC(=O)Nc1cc(C(=O)c2ccccc2)ccc1N1CCOCC1,7%,18%,9%,1%,1%
Cc1cccc(NC(=O)CSc2nc3ccccc3nc2N2CCCCC2)c1C,.,.,.,.,3%
CC(C)OCCCn1c(-c2ccco2)nc2nc3ccccc3nc21,?,3.3µM*,6%,-38%,50µM*
O=C(NCc1ccncc1)[C@@H]1CCCN1C(=O)[C@@H]1CCCN1,.,.,4%,.,.
CCC(c1nnnn1CS(=O)(=O)c1ccc(C)cc1)N1CCN(c2nc3ccccc3s2)CC1 (stereo unspecified),8.3µM*,9%,6%,2%,0%
COc1ccc(OC)c(N(C(=O)c2snc(C(N)=O)c2N)C(C(=O)NCc2ccccc2)c2ccc(O)cc2)c1 (stereo unspecified),10µM*,13µM*,-25%,-46%,-25%
Cc1oc(-c2ccc(F)cc2)nc1CN(Cc1ccccn1)CC1CCCO1 (stereo unspecified),?,?,45%,1%,40µM*
C/C(=N\NS(=O)(=O)c1ccc(C)c([N+](=O)[O-])c1)c1ccc2c(c1)OCO2,6%,23%,0%,.,-21%
CCOC(=O)C1(Cc2ccc(OC)cc2)CCN(C(=O)CCn2cccn2)CC1,5%,-13%,-17%,-3%,2%
COC(=O)C1=C(c2ccccc2OCc2ccccc2)C[C@@H]2CC[C@H]1N2C(=O)NCc1ccc(Cl)cc1,9.3µM*,?,6%,.,-1%
O=C1/C(=C\c2cc(Br)cc(Br)c2O)SC(=S)N1Cc1ccccc1,?,11%,10%,-5%,40µM*
CCC(=O)N1CCc2cc(S(=O)(=O)N3CCCCC3CC)ccc21 (stereo unspecified),-3%,-5%,18%,-11%,-31%
CCNc1nc(NCC)nc(ON=C(C)C)n1,3.7µM*,2.1µM*,.,-6%,-31%
O=C(CCNS(=O)(=O)c1cccs1)NCc1ccco1,34%,12%,20%,11%,79µM*
Cc1ccc2oc(=O)n(CCCOc3ccc(Cl)cc3)c2c1,.,.,.,.,-1%
CCOc1cc2[nH]c(=S)n(CCCOC)c(=O)c2cc1OCC,-8%,6.6µM*,84%,-3%,-3%
CCOC(=O)c1ccc(NC(=O)CSc2nc3ccccc3c(=O)n2CCNC(C)=O)cc1,.,.,.,.,6%
C=CCn1c(-c2ccccc2)c[nH]c1=S,82%,?,28%,?,1%
CCCCNC(=O)c1ccc(CS(=O)(=O)c2ccc(OC)cc2)o1,.,0%,25%,-5%,-32%
COc1cc(/C=C(/C(=O)c2cccs2)c2nc3ccccc3[nH]2)ccc1O,2.1µM*,1.2µM*,26%,?,-28%
O=C(CCCCCn1c(=S)[nH]c2ccc(N3CCOCC3)cc2c1=O)NCc1ccc2c(c1)OCO2,?,4%[5.75 µM],42%,.,-1%
SMILES,Pf growth 48h,Pf growth 96h,AMA1-RON2 inh,NS1 function inh,Sm TGR inh
c1ccc2c(c1)nc(NCc1ccc3c(c1)OCO3)n2CCN1CCOCC1,-22%,21%,3%,1%,.
O=C(N/N=C/c1cc([N+](=O)[O-])ccc1N1CCCCCC1)c1ccccn1,?,?,99%,.,0%
Cc1c(Cl)c([N+](=O)[O-])nn1CCCC(=O)NCCc1ccccc1,41%,7.4µM*,0%,.,-7%
CCCCCc1ccc(OCCOCCn2c[n+](C)c3ccccc32)c(CCCCC)c1,2.9µM*,-20%[1.15 µM],-9%,.,-9%
Cc1ccccc1OCC(=O)N1N=C(C(F)(F)F)CC1(O)C(C)(C)C (stereo unspecified),10µM*,?,-1%,-25%,?
Clc1ccc(CN2C3=NCCN3c3ccccc32)cc1,?,.,24%,2%,8%
C/C(=N\NC(=O)c1nnn(-c2nonc2N)c1CN(C)c1ccccc1)c1ccccn1,13µM*,5.2µM*,-83%,-11%,7%
COCC(C)n1c(SCC(=O)NC(=O)Cc2ccccc2)nc2ccccc2c1=O (stereo unspecified),5%,-2%,0%,.,6%
COc1ccc(NC(=O)CC2C(=O)N(c3ccc(OC)cc3)C(=O)N2C2CCCCC2)cc1 (stereo unspecified),.,.,.,.,56µM*
COc1ccccc1NC(=O)N(Cc1ccc2c(c1)OCO2)Cc1nc2ccccc2c(=O)[nH]1,?,?,2%,-2%,0%
CSCCOC(=O)c1[nH]c2c(c1C)C(=O)CC(c1ccco1)C2 (stereo unspecified),?,3.7µM*,-25%,0%,?
Cc1ccc(CN2C3=NCCCN3c3ccccc32)cc1,12µM*,?,1%,-6%,10%
CCOC(=O)[C@H]1[C@H]2COc3ccccc3[C@@H]2N2C(=O)c3ccccc3NC(=O)[C@@]12C,?,?,5%,.,1%
CC(=O)NCc1nc2ccccc2n1Cc1ccccc1C,-8%,?,6%,2%,0%
CCOC(=O)c1c(C)sc(Sc2ccc(Cl)cc2[N+](=O)[O-])c1OC,3.7µM*,.,?,1%,-9%
CC(C)(C)OC(=O)NCc1ccc(NC(=O)c2nc[nH]c2C(=O)N[C@@H](Cc2ccccc2)C(=O)OC(C)(C)C)cc1,2.3µM*,8.3µM*,105%,?,12%
COc1ccc(NC(=O)CCc2nnc3n(C)c(=O)c4sccc4n23)cc1Cl,.,.,.,.,5%
CCOCCCNc1nc2c(S(=O)(=O)c3ccc(CC)cc3)nnn2c2ccc(Cl)cc12,.,.,.,.,9%
Cc1cc(C)nc(SCC(=O)N/N=C/c2cccn2-c2cccc(C(F)(F)F)c2)n1,9.3µM*,13µM*,-11%,18%,-32%
N#CC(=C=[N-])c1nc2ccccc2nc1-[n+]1cccc(NC(=O)c2ccccc2)c1,?,39%,0%,-3%,40µM*
Cn1ncc2c(Nc3cc(C(F)(F)F)ccc3Cl)ncnc21,.,.,.,.,6%
FC(F)(F)c1cnc(N2CCN(C(=S)NCc3ccccc3)CC2)c(Cl)c1,12%,25%,?,2%,-2%
CCOC(=O)CSc1nc2sc3c(c2c(=O)n1-c1ccccc1)CCN(C)C3,4.7µM*,-26%,-14%,23%,-10%
Cc1c(C(=O)N2CCOCC2)cc(C(C)(C)C)n1-c1ccccc1,9.3µM*,9.3µM*,-2%,5%,?
